# Results filed as inconclusive are left out. Active and inactive are the calls of the source. The call rests on the fitted dose curve; in most records, active means well fitted curve in the direction sought with a large enough effect; inconclusive means small, poorly fitted or top-dose-only effect, or another doubt; inactive means no such curve, though single readings can be large; an effect the other way counts as inactive or inconclusive.
# Assays:
# [1] = S16 Schwann cell viability assay (CellTiter-Glo assay) (AID 624031);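 further: native untransfected S16 rat Schwann cells; cellular ATP luminescence as a viability measure; nearly all actives have a fitted effect of over 70% in size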
# How it was run: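 Following overnight culture in 10% FBS DMEM, parental S16 rat Schwann cells are dosed for 24 h at 37 °C. Viability is read as CellTiter-Glo luminescence and expressed as % activity relative to DMSO (0%) and no-cell wells.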
# PC15 = assay: qHTS profiling for inhibitors of Plasmodium falciparum proliferation (AID 504749); further: nearly all actives have a fitted effect of over 60% in size; conditions: P. falciparum in erythrocytes, SYBR Green DNA, 72 h; series mostly up to 28.7 µM
# How it was run: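 Fluorescence of SYBR Green-bound parasite DNA, read at 485/535 nm, served as the growth measure. Infected erythrocytes were cultured with compound 72 h; artemisinin (0.29 uM) and DMSO wells defined the normalization range.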
# [2] = UWB1.289 Cancer Cell Toxicity qHTS against the NCATS CANVASS Library (AID 1347347); further: potency means the concentration at half of the fitted maximal effect; nearly all actives have a fitted effect of over 60% in size
# How it was run: (§1)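 In this cytotoxicity screen, 1000 cells per well rested 4 hours, then received compound (11 concentrations) for a 72-hour incubation; an ATP-dependent luminescent signal (CellTiter-Glo) was the endpoint.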
# [3] = OV-SAHO Cancer Cell Toxicity qHTS against the NCATS CANVASS Library (AID 1347348); further: nearly all actives have a fitted effect of over 55% in size
# How it was run: as §1
# [4] = qHTS for activators of Nrf2/ARE signaling pathway screened against the NCATS CANVASS Library (AID 1347391); further: nearly all actives have a fitted effect of over 60% in size
# How it was run: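 Activation of Nrf2/ARE was scored in ARE-bla HepG2 cells after 16 h compound exposure using CCF4 beta-lactamase fluorescence ratio readings.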
# [5] = J3T Cancer Cell Toxicity qHTS against the NCATS CANVASS Library (AID 1347371);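 further: J3T is a canine glioma cancer cell line seeded at 500 cells per well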
# How it was run: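 ATP-based cytotoxicity in canine J3T cells: 72 hr exposure at 37C, 11-point titration, CellTiterGlo luminescent detection.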
# [6] = qHTS for inhibitors of ER calcium dysfunction: SERCaMP assay screened against the NCATS CANVASS Library (AID 1347393); further: potency means the concentration at half of the fitted maximal effect; nearly all actives have a fitted effect of over 40% in size
# How it was run: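 qHTS in SH-SY5Y reporter cells: 16 h compound pretreatment, 4 h thapsigargin, then secreted Gaussia luciferase measured by luminescence.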
# [7] = HPAF-II Cancer Cell Toxicity qHTS against the NCATS CANVASS Library (AID 1347346); further: potency means the concentration at half of the fitted maximal effect; nearly all actives have a fitted effect of over 55% in size
# How it was run: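 Using 1000 HPAF-II cells per well, we titrated compounds over 11 concentrations for 72 h at 37 degrees C/5% CO2, with bortezomib as control. Cell survival was quantified by CellTiter-Glo luminescence.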
# [8] = Panc-1005 Cancer Cell Toxicity qHTS against the NCATS CANVASS Library (AID 1347349); further: potency means the concentration at half of the fitted maximal effect; nearly all actives have a fitted effect of over 60% in size
# How it was run: as §1
# [9] = Viability qHTS for inhibitors of the SERCaMP assay screened against the NCATS CANVASS Library (AID 1347400); further: potency means the concentration at half of the fitted maximal effect; nearly all actives have a fitted effect of over 70% in size
# How it was run: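 Measures loss of viability in SERCaMP reporter SH-SY5Y cells treated for 48 h with compounds; luminescent ATP detection by CellTiter-Glo.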
# [10] = Primary qHTS for inhibitors of nuclear receptor binding SET domain protein 2 (NSD2) in an isogenic RCH-ACV NSD2 p.E1099K mutant (9B) (AID 1645876); further: potency means the concentration at half of the fitted maximal effect; nearly all actives have a fitted effect of over 70% in size
# [11] = Primary qHTS for inhibitors of nuclear receptor binding SET domain protein 2 (NSD2) in an RCH-ACV wild type WT cells (2C) (AID 1645877); further: potency means the concentration at half of the fitted maximal effect; nearly all actives have a fitted effect of over 70% in size
# [12] = qHTS Assay for Identification of Small Molecule Antagonists for Thrombopoietin (TPO) Signaling Pathway (AID 918); conditions: TPO-dependent cell signaling reporter, antagonist mode
# How it was run: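 Antagonist mode at EC50 TPO (26 pM) in IL-3-free medium; murine Ba/F3 cells with human TPO receptor and GPIIb-promoter luciferase, 24 hrs at 37 C before luminescent detection.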
structure (smiles),measurement,setting,value
CCN(CC)CCO[C@H]1CC[C@@]2(C)C(=CC[C@@H]3[C@H]2CC[C@]2(C)C(=O)CC[C@H]32)C1,Potency,[1],inactive
same,Potency,PC15,inactive
C=C1[C@@H](C)[C@H]2[C@H](Cc3ccccc3)NC(=O)[C@]23OC(=O)/C=C/[C@H](O)CCC[C@@H](C)C/C=C/[C@H]3[C@@H]1O,Potency,[2],5.94 µM (active)
same,Potency,[3],inactive
same,Potency,[4],inactive
COc1ccc2c3c([nH]c2c1)C(C)=NCC3,Potency,[5],inactive
same,Potency,[6],27.2 µM (active)
COc1ccc2c(c1)[nH]c1c(C)nccc12,Potency,[7],27.3 µM (active)
same,Potency,[8],30.6 µM (active)
same,Potency,[9],27.8 µM (active)
same,Potency,[10],16.4 µM (active)
same,Potency,[11],8.2 µM (active)
CC(C)[C@@]1(NC(=O)[C@@H]2C[C@H]3c4cccc5[nH]cc(c45)C[C@@H]3N(C)C2)O[C@@]2(O)[C@H]3CCCN3C(=O)[C@H](Cc3ccccc3)N2C1=O,Potency,[12],10 µM (active)

# — PubChem BioAssay (NCATS)
